In PubChem BioAssay (NCATS):
Inconclusive results are not listed. The source made the active and inactive calls. Calls come from the whole dose curve; as a rule, active = well fitted inhibition curve with a large enough effect; inconclusive = small, poorly fitted or top-dose-only effect; inactive = flat fitted curve, though single readings scatter.

Columns and labels:
Experiment in all cases: qHTS profiling for inhibitors of Plasmodium falciparum proliferation (AID 504749); note: nearly all actives have a fitted effect of over 60% in size
Conditions in all cases: P. falciparum in erythrocytes, SYBR Green DNA, 72 h; series mostly up to 28.7 µM
3D7 = test system: 3D7
How it was run: (§1)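 Fluorescence of SYBR Green-bound parasite DNA, read at 485/535 nm, served as the growth measure. Infected erythrocytes were cultured with compound 72 h; artemisinin (0.29 uM) and DMSO wells defined the normalization range.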

7G8 = test system: 7G8
How it was run: as §1

AA1029 = test system: AA1029
How it was run: as §1

ATS95 = test system: ATS95
How it was run: as §1

CP185 = test system: CP185
How it was run: as §1

CP191 = test system: CP191
How it was run: as §1

CP237 = test system: CP237
How it was run: as §1

CP238 = test system: CP238
How it was run: as §1

CP247 = test system: CP247
How it was run: as §1

CP265 = test system: CP265
How it was run: as §1

CP286 = test system: CP286
How it was run: as §1

DFO2036 = test system: DFO2036
How it was run: as §1

FAB9 = test system: FAB9
How it was run: as §1

HB3 = test system: HB3
How it was run: as §1

P94_40 = test system: P94_40
How it was run: as §1

PAD = test system: PAD
How it was run: as §1

PC15 = test system: PC15
How it was run: as §1

PC49 = test system: PC49
How it was run: as §1

TAB109 = test system: TAB109
How it was run: as §1

TAB165 = test system: TAB165
How it was run: as §1

Measured: Potency

CC(=O)OC1CC2CCC1(C)C2(C)C (stereo not given)
inactive: all assays above
